# Sampled rows, rich in hits. Any-hit rate of the full collection: about 3.6%.
# TDP-43 yeast inh = TDP-43 toxicity inhibition in yeast | TDP-43 expressing yeast growth rescue, BacTiter-Glo, 24 h | Potency, µM (titrated, usually from 46.1 µM), most hits filed as activators | 410,000 compounds, 1.8% hits | AID 652104; note: nearly all actives have a fitted effect of over 50% in size
#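 Readout is BacTiter-Glo luminescence of cell growth, so inhibitors register as activators. TDP-43-expressing yeast at OD600=0.02 in galactose medium, after raffinose pregrowth to mid-log, were incubated with compound for 24 hr at 30 deg C.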
# aSyn yeast inh = alpha-synuclein toxicity inhibition in yeast | Potency, µM (doses to about 46.1 µM), actives largely listed as activators | AID 652106 | Yeast expressing alpha-synuclein, growth rescue, BacTiter-Glo, 24 h | 370,000 compounds, 0.14% hits; note: nearly all actives have a fitted effect of over 65% in size
#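 Rescue of yeast growth: cells expressing toxic alpha-synuclein, induced in galactose at OD600 0.02, incubated with compound 24 h at 30 C. ATP luminescence quantified growth; inhibitors of toxicity appear as activators.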
# Mm-Cpn inhibitor = M. maripaludis TRiC chaperonin inhibition; purified Mm-Cpn ATPase, ADP Transcreener TR-FRET; Potency, µM (highest dose often 76.9 µM), hits mostly inhibitors; 330,000 compounds, 0.031% hits; note: nearly all actives have a fitted effect of over 80% in size
#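 ATPase turnover read by TR-FRET ADP competition (Eu cryptate antibody/ADP-d2, 665/590 nm): 10uM ATP final, 25nM Mm-CPN final, 30 min 37degC after 10-min compound preincubation, pH 7.4 Tris/KCl/MgCl2/DTT buffer.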
# Abeta rescue = restores growth of yeast expressing A-beta42 peptide. yeast expressing A-beta42, growth rescue, OD600, 48 h; response scale: 0% DMSO, 100% iron-clioquinol control. Potency, µM (top dose mostly 46.1 µM), hits mostly activators. 410,000 compounds, 0.063% hits. AID 1347071; note: nearly all actives have a fitted effect of over 55% in size
#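 Growth rescue measured by 600 nm absorbance after 48 h yeast culture at 30 C with compound. Values normalized between DMSO and an equimolar ferric chloride plus clioquinol control.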
# ClpP mod = qHTS Assay for Activators of ClpP. ATP-dependent Clp protease proteolytic subunit (Bacillus subtilis (strain 168)), P80244. purified B. subtilis ClpP, FRET peptide cleavage, 20 min. Potency, µM (doses to about 57.5 µM). 340,000 compounds, 1.9% hits; active = well fitted falling curve with a large enough effect; inconclusive = small, poorly fitted or top-dose-only effect; inactive = no such curve, though single readings can be large or run the other way; note: the source files actives as falling curves though it sought activators and does not explain the sign; nearly all actives have a fitted effect of over 65% in size
# Target sequence (P80244 whole entry, looked up): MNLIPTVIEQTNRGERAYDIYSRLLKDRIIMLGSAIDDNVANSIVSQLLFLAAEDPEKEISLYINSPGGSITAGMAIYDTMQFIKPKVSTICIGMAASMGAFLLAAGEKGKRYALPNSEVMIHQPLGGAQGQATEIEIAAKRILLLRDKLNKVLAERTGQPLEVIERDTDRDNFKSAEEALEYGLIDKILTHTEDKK
#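 ClpP 10 microg/mL final, pH 8 Tris/KCl buffer with BSA, glycerol, Tween-20; compound pinned in; FRET-FV substrate; RT 20 min; Ex320/Em430; ΔFRET vs ADEP 5.8 microM, DMSO, no enzyme.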
# FUS suppressor = suppressors of FUS proteinopathy in yeast; S. cerevisiae FUS-expressing, growth rescue, OD600, 24 h; Potency, µM (doses to about 76.6 µM), hits mostly activators; 390,000 compounds, 0.24% hits; note: nearly all actives have a fitted effect of over 55% in size
#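 Yeast expressing FUS under galactose induction, OD 0.005 in 2% galactose medium; compounds in a dilution series, 24 h at 30C. Growth rescue by absorbance at 600 nm; CP55940 positive control, DMSO negative.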
# Hits are given with their value; 0 = inactive; ? = inconclusive; - = no result given; ! = a repeat was not active. Unless noted, calls come from the whole dose curve; as a rule, active = well fitted curve in the direction sought with a large enough effect; inconclusive = small, poorly fitted or top-dose-only effect, or another doubt; inactive = no such curve, though single readings can be large; an effect the other way counts as inactive or inconclusive.
SMILES,TDP-43 yeast inh,aSyn yeast inh,Mm-Cpn inhibitor,Abeta rescue,ClpP mod,FUS suppressor
CCN1CCc2c(C#N)c(N3CCCCC3)nc(NCc3ccccc3)c2C1,0,0,-,0,?,0
COc1cc(C(=O)O)cc(OC)c1OCc1cc(C(=O)O)oc1C,0,0,0,0,0,0
CCn1c2ccccc2c2cc(C3C(C#N)=C(C)NC(C)=C3C#N)ccc21,0,0,0,0,16µM,0
CC(C)Nc1nc(NC(C)C)nc(SCCOC(=O)Nc2ccc(Cl)cc2Cl)n1,16µM,0,0,0,0,-
CC(C)Cn1c(=O)c2ccccc2n2c(CCC(=O)Nc3ccc(F)c(F)c3)nnc12,0,-,-,0,0,0
CCOC(=O)C1CCCCN1C(=O)CCc1c(C)nc2cc(-c3ccccc3)nn2c1C (centres undefined),?,0,0,0,0,0
COc1ccc(NC(=O)CC2C(=O)N(c3ccccc3)C(=O)N2CCC2=CCCCC2)cc1 (centres undefined),0,-,-,0,0,0
C/C(=N/NC(=O)c1cc2ccccc2cc1O)C1C(=O)c2ccccc2C1=O,0,0,0,0,0,7.1µM
CCOC(=O)c1c(-c2ccccc2Cl)cn2ccccc12,0,0,0,0,25.1µM,0
CCOc1ccc(CCNC(=O)c2cc3cccc4c3n2CCS4)cc1,0,-,-,0,22µM,0
COc1cc(NC(=O)c2cc(-c3cc(F)ccc3OC(C)C)n[nH]2)cc(OC)c1OC,0,0,-,0,0,0
O=C(NC1CCCCCC1)C1CCC(CNS(=O)(=O)c2cccc3cccnc23)CC1 (centres undefined),-,0,-,-,0,-
O=C(CCS(=O)(=O)c1cccs1)Nc1ccc(C(=O)Nc2cccc(Cl)c2)cc1,0,-,-,0,0,0
CCCNC(=O)C1CCN(S(=O)(=O)c2ccc3c(c2)CCCN3C(C)=O)CC1,0,-,-,0,0,0
Cc1cc2n(n1)C(c1cccs1)Nc1ccccc1-2 (centres undefined),0,0,0,0,20µM,0
Cc1nc(Nc2nc3c(c(=O)[nH]2)CCC3)nc2ccccc12,14.1µM,11.2µM,-,0,-,0
O=C(Cc1ccc(F)cc1)NCCc1csc2nc(-c3ccccc3F)nn12,0,-,-,0,0,0
O=C(O)Cc1cn(Cc2cccc(Cl)c2)c2ccccc12,0,0,0,0,0,0
COc1ccc(-c2nc3c(c(=O)[nH]c(=O)n3Cc3ccccc3)n2C)cc1,0,0,0,0,35.5µM,0
COc1ccc(CCC(=O)NC2CC(=O)N(c3ccc(C)c(C)c3)C2)cc1 (centres undefined),0,-,-,0,0,0
Cc1[nH]nc(N=CC2=C(O)CC(C)(C)CC2=O)c1-c1ccc(Cl)cc1,15.8µM!,?,0,0,0,0
CCc1ccc2occ(CC(=O)Nc3c(C(=O)c4ccc(C)cc4)oc4ccccc34)c2c1,0,-,-,0,?,0
CCc1nnc(NC(=O)c2nc(S(=O)(=O)Cc3ccc(C)cc3)ncc2Cl)s1,18µM,0,0,0,0,0
O=CN1Cc2ccccc2-c2ccccc2C1,13µM,0,0,0,0,0
N/C(=N\OC(=O)CCC1CCCC1)c1ccc(Br)cc1,6.3µM,0,0,0,0,-
SMILES,TDP-43 yeast inh,aSyn yeast inh,Mm-Cpn inhibitor,Abeta rescue,ClpP mod,FUS suppressor
CCOC(=O)c1c(N2C(=O)CC(Sc3ccccc3C(=O)O)C2=O)sc(C)c1C (centres undefined),14µM,0,0,?,0,0
CN(C1=C(N2CCOCC2)C(=O)c2ccccc2C1=O)c1ccccc1,11.2µM,0,0,0,0,-
COc1cccc(-c2c(-c3ccccc3OC)ncn2Cc2cccc(-c3ccccc3)c2)c1,?,0,-,0,28µM,?
CC(=O)c1cccc(NC(=O)c2ccc3c(c2)OCO3)c1,12.6µM,0,0,0,0,0
CC1CCCN(S(=O)(=O)c2cc3c(cc2Cl)NC(=O)CO3)C1 (centres undefined),?,-,-,0,0,0
COc1ccc(NC(=O)c2ccco2)cc1NC(=O)c1cc(Br)ccc1Cl,0,-,-,0,0,0
